# From PubChem BioAssay AID1159580 (chemical genetic matrix, 2015)
# “And” between values parts separate entries of the source, which are not always exact repeats. Identical values can stand only once. About 2,000 (36%) of roughly 5,500 compounds were called active. Not shown: some 18% with an inconclusive outcome. The list shows a part of the results. A number with no mark means an inactive call. Cut-off read from the data, not from the text of the source: active = normalized growth mostly below about 0.91 (no sharp cut-off); inconclusive = no clear call, values can overlap the other calls; inactive = mostly above about 0.92.
# Assay: chemical genetic growth profiling, strain panel (AID 1159580);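 note: tested at 20 µM; growth read once vehicle control cultures reached saturation at 30 °C; 1 = growth at the plate median or of vehicle wells; lower values mean less growth of the strain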
# Settings: S. cerevisiae deletion strains, growth OD
compound,measurement,setting,value
CC(=O)C1CC[C@H]2C3CC[C@H]4C[C@H](O)CC[C@]4(C)C3CC[C@]12C (some centres undefined),normalized growth,"locus YAL013W, strain DEP1, active compounds read low",1
same,normalized growth,"locus YAL021C, strain ccr4, active compounds read low",0.936
same,normalized growth,"locus YAL026C, strain drs2, active compounds read low",0.849 (active)
same,normalized growth,"locus YAL030W, strain snc1, active compounds read low",0.999
same,normalized growth,"locus YBL061C, strain skt5, active compounds read low",1.02
same,normalized growth,"locus YBR009C, strain hhf1, active compounds read low",1.02
same,normalized growth,"locus YBR021W, strain FUR4, active compounds read low",0.977
same,normalized growth,"locus YBR023C, strain chs3, active compounds read low",0.998
same,normalized growth,"locus YBR171W, strain sec66, active compounds read low",0.998
same,normalized growth,"locus YBR229C, strain ROT2, active compounds read low",0.995
same,normalized growth,"locus YBR231C, strain swc5, active compounds read low",1.01
same,normalized growth,"locus YBR279W, strain paf1, active compounds read low",0.987
same,normalized growth,"locus YCL011C, strain gbp2, active compounds read low",0.995
same,normalized growth,"locus YCL016C, strain dcc1, active compounds read low",0.964
same,normalized growth,"locus YCL029C, strain bik1, active compounds read low",0.998
same,normalized growth,"locus YCL069W, strain vba3, active compounds read low",1
same,normalized growth,"locus YCR088W, strain abp1, active compounds read low",1
same,normalized growth,"locus YDL005C, strain med2, active compounds read low",0.997
same,normalized growth,"locus YDL035C, strain GPR1, active compounds read low",0.999
same,normalized growth,"locus YDL040C, strain nat1, active compounds read low",1.01
same,normalized growth,"locus YDL074C, strain BRE1, active compounds read low",1.01
same,normalized growth,"locus YDL101C, strain DUN1, active compounds read low",0.982
same,normalized growth,"locus YDL134C, strain PPH21, active compounds read low",0.975
same,normalized growth,"locus YDL185W, strain tfp1, active compounds read low",0.989
same,normalized growth,"locus YDL192W, strain arf1, active compounds read low",1
same,normalized growth,"locus YDR001C, strain nth1, active compounds read low",1.01
same,normalized growth,"locus YDR069C, strain doa4, active compounds read low",1
same,normalized growth,"locus YDR101C, strain arx1, active compounds read low",1.01
same,normalized growth,"locus YDR137W, strain rgp1, active compounds read low",0.763 (active)
same,normalized growth,"locus YDR159W, strain sac3, active compounds read low",1.03
same,normalized growth,"locus YDR162C, strain NBP2, active compounds read low",0.993
same,normalized growth,"locus YDR195W, strain ref2",1.02
same,normalized growth,"locus YDR297W, strain sur2, active compounds read low",1.02
same,normalized growth,"locus YDR318W, strain mcm21, active compounds read low",0.995
same,normalized growth,"locus YDR334W, strain swr1, active compounds read low",1.01
same,normalized growth,"locus YDR335W, strain msn5, active compounds read low",0.984
same,normalized growth,"locus YDR388W, active compounds read low",0.994
same,normalized growth,"locus YDR392W, strain spt3, active compounds read low",0.837
same,normalized growth,"locus YDR502C, strain sam2, active compounds read low",0.971
same,normalized growth,"locus YEL003W, strain gim4, active compounds read low",1
same,normalized growth,"locus YEL037C, strain rad23, active compounds read low",0.994
same,normalized growth,"locus YEL061C, strain CIN8 (second series), active compounds read low",1
same,normalized growth,"locus YEL061C, strain CIN8, active compounds read low",1.01
same,normalized growth,"locus YER015W, strain faa2, active compounds read low",1
same,normalized growth,"locus YER016W, strain bim1, active compounds read low",0.998
same,normalized growth,"locus YER110C, active compounds read low",0.981
same,normalized growth,"locus YER111C, strain swi4, active compounds read low",0.994
same,normalized growth,"locus YER155C, strain BEM2 (second series), active compounds read low",1.02
same,normalized growth,"locus YER155C, strain BEM2, active compounds read low",0.992
same,normalized growth,"locus YER167W, strain BCK2, active compounds read low",0.993
same,normalized growth,"locus YFR010W, strain ubp6, active compounds read low",0.999
same,normalized growth,"locus YGL078C, strain dbp3, active compounds read low",0.963
same,normalized growth,"locus YGL086W, strain mad1, active compounds read low",0.971
same,normalized growth,"locus YGL167C, strain pmr1, active compounds read low",1.01
same,normalized growth,"locus YGL173C, strain kem1, active compounds read low",0.99
same,normalized growth,"locus YGL227W, strain vid30, active compounds read low",1.01
same,normalized growth,"locus YGL240W, strain doc1, active compounds read low",1.01
same,normalized growth,"locus YGL248W, strain PDE1, active compounds read low",0.987
same,normalized growth,"locus YGL253W, strain hxk2, active compounds read low",0.983
same,normalized growth,"locus YGR078C, strain PAC10, active compounds read low",0.969
same,normalized growth,"locus YGR135W, strain pre9, active compounds read low",0.932
same,normalized growth,"locus YGR229C, strain SMI1, active compounds read low",1.05
same,normalized growth,"locus YGR252W, strain gcn5, active compounds read low",0.928
same,normalized growth,"locus YHR013C, strain ard1, active compounds read low",0.996
same,normalized growth,"locus YHR027C, strain rpn1, active compounds read low",0.999
same,normalized growth,"locus YHR030C, strain SLT2, active compounds read low",0.992 and 0.994
same,normalized growth,"locus YHR079C, strain IRE1 (second series), active compounds read low",1
same,normalized growth,"locus YHR079C, strain IRE1, active compounds read low",1
same,normalized growth,"locus YHR094C, strain hxt1, active compounds read low",0.992
same,normalized growth,"locus YHR129C, strain ARP1, active compounds read low",1
same,normalized growth,"locus YHR142W, strain chs7, active compounds read low",0.957
same,normalized growth,"locus YHR200W, strain rpn10, active compounds read low",0.984
same,normalized growth,"locus YIL066C, strain RNR3, active compounds read low",1.01
same,normalized growth,"locus YIL073C, strain SPO22, active compounds read low",0.962
same,normalized growth,"locus YIL125W, strain kgd1, active compounds read low",1
same,normalized growth,"locus YIR030C, strain dcg1, active compounds read low",0.998
same,normalized growth,"locus YJL092W, strain hpr5, active compounds read low",1
same,normalized growth,"locus YJL095W, strain BCK1 (second series), active compounds read low",1.01
same,normalized growth,"locus YJL095W, strain BCK1, active compounds read low",0.936 and 0.99
same,normalized growth,"locus YJL115W, strain asf1, active compounds read low",1
same,normalized growth,"locus YJL129C, strain trk1, active compounds read low",1.01
same,normalized growth,"locus YJL134W, strain LCB3, active compounds read low",1
same,normalized growth,"locus YJL154C, strain vps35, active compounds read low",1.01
same,normalized growth,"locus YJL164C, strain tpk1, active compounds read low",0.999
same,normalized growth,"locus YJL166W, strain qcr8, active compounds read low",1.01
same,normalized growth,"locus YJL168C, strain set2, active compounds read low",1
same,normalized growth,"locus YJL187C, strain SWE1 (second series), active compounds read low",0.962
same,normalized growth,"locus YJL187C, strain SWE1, active compounds read low",1.01
same,normalized growth,"locus YJR043C, strain POL32, active compounds read low",1.05
same,normalized growth,"locus YJR066W, strain TOR1, active compounds read low",0.924
same,normalized growth,"locus YKL009W, strain mrt4, active compounds read low",0.978
same,normalized growth,"locus YKL068W, active compounds read low",0.993
same,normalized growth,"locus YKL085W, strain MDH1 (second series), active compounds read low",1.01
same,normalized growth,"locus YKL085W, strain MDH1, active compounds read low",1.01
same,normalized growth,"locus YKL160W, strain elf1, active compounds read low",0.976
same,normalized growth,"locus YKL190W, strain CNB1, active compounds read low",1.01
same,normalized growth,"locus YKR001C, strain vps1, active compounds read low",1.02
same,normalized growth,"locus YKR026C, strain gcn3, active compounds read low",1
same,normalized growth,"locus YKR091W, strain srl3, active compounds read low",1.01
same,normalized growth,"locus YLL001W, strain dnm1, active compounds read low",1
same,normalized growth,"locus YLL026W, active compounds read low",1.02
same,normalized growth,"locus YLL041C, strain sdh2, active compounds read low",0.997
same,normalized growth,"locus YLR027C, strain aat2, active compounds read low",0.983
same,normalized growth,"locus YLR039C, strain RIC1, active compounds read low",0.797
same,normalized growth,"locus YLR058C, strain SHM2, active compounds read low",0.991
same,normalized growth,"locus YLR102C, strain apc9, active compounds read low",1
same,normalized growth,"locus YLR113W, strain HOG1, active compounds read low",1.01
same,normalized growth,"locus YLR221C, strain rsa3, active compounds read low",1.03
same,normalized growth,"locus YLR258W, strain gsy2, active compounds read low",0.964
same,normalized growth,"locus YLR262C, strain YPT6 (second series), active compounds read low",0.778 (active)
same,normalized growth,"locus YLR268W, strain sec22, active compounds read low",0.977
same,normalized growth,"locus YLR320W, strain mms22, active compounds read low",0.98
same,normalized growth,"locus YLR330W, strain CHS5, active compounds read low",1
same,normalized growth,"locus YLR342W, strain FKS1 (second series), active compounds read low",0.997
same,normalized growth,"locus YLR342W, strain FKS1, active compounds read low",1.01
same,normalized growth,"locus YLR357W, strain rsc2, active compounds read low",0.994
same,normalized growth,"locus YLR370C, strain arc18, active compounds read low",0.999
same,normalized growth,"locus YLR371W, strain rom2, active compounds read low",1
same,normalized growth,"locus YLR384C, strain iki3, active compounds read low",0.977
same,normalized growth,"locus YLR418C, strain cdc73, active compounds read low",0.993
same,normalized growth,"locus YML016C, strain PPZ1, active compounds read low",0.994
same,normalized growth,"locus YML032C, strain rad52, active compounds read low",0.969
same,normalized growth,"locus YML120C, strain ndi1, active compounds read low",1.02
same,normalized growth,"locus YML124C, strain tub3, active compounds read low",0.996
same,normalized growth,"locus YMR058W, strain fet3, active compounds read low",1.01
same,normalized growth,"locus YMR078C, strain ctf18, active compounds read low",0.988
same,normalized growth,"locus YMR125W, strain sto1, active compounds read low",0.998
same,normalized growth,"locus YMR129W, active compounds read low",1
same,normalized growth,"locus YMR205C, strain PFK2, active compounds read low",1
same,normalized growth,"locus YMR223W, strain ubp8, active compounds read low",0.977
same,normalized growth,"locus YMR231W, strain pep5, active compounds read low",1.01
same,normalized growth,"locus YMR307W, strain GAS1, active compounds read low",1.11
same,normalized growth,"locus YNL067W, strain RPL9B, active compounds read low",0.967
same,normalized growth,"locus YNL071W, strain lat1, active compounds read low",0.995
same,normalized growth,"locus YNL128W, strain TEP1, active compounds read low",0.993
same,normalized growth,"locus YNL153C, strain GIM3, active compounds read low",0.985
same,normalized growth,"locus YNL183C, strain NPR1, active compounds read low",0.959
same,normalized growth,"locus YNL209W, strain ssb2, active compounds read low",0.987
same,normalized growth,"locus YNL233W, strain BNI4, active compounds read low",0.992
same,normalized growth,"locus YNL248C, strain rpa49, active compounds read low",0.939
same,normalized growth,"locus YNL250W, strain rad50, active compounds read low",0.946
same,normalized growth,"locus YNL271C, strain bni1, active compounds read low",0.986
same,normalized growth,"locus YNL298W, strain CLA4, active compounds read low",0.993
same,normalized growth,"locus YNL307C, strain MCK1, active compounds read low",1.01
same,normalized growth,"locus YNL322C, strain KRE1 (second series), active compounds read low",1.01
same,normalized growth,"locus YNR049C, strain mso1, active compounds read low",1.01
same,normalized growth,"locus YNR052C, strain pop2, active compounds read low",0.943
same,normalized growth,"locus YOL012C, strain htz1",0.983
same,normalized growth,"locus YOL147C, strain pex11, active compounds read low",0.994
same,normalized growth,"locus YOR001W, strain rrp6, active compounds read low",0.994
same,normalized growth,"locus YOR061W, strain CKA2, active compounds read low",1.01
same,normalized growth,"locus YOR069W, strain VPS5, active compounds read low",0.988
same,normalized growth,"locus YOR070C, strain gyp1, active compounds read low",0.991
same,normalized growth,"locus YOR080W, strain dia2, active compounds read low",1.01
same,normalized growth,"locus YOR083W, strain WHI5, active compounds read low",0.984
same,normalized growth,"locus YOR106W, strain vam3, active compounds read low",0.995
same,normalized growth,"locus YOR136W, strain idh2, active compounds read low",0.992
same,normalized growth,"locus YOR144C, strain elg1, active compounds read low",0.998
same,normalized growth,"locus YOR184W, strain ser1, active compounds read low",0.981
same,normalized growth,"locus YOR231W, strain MKK1, active compounds read low",0.996
same,normalized growth,"locus YOR265W, strain rbl2, active compounds read low",0.993
same,normalized growth,"locus YOR270C, strain vph1, active compounds read low",0.949
same,normalized growth,"locus YOR290C, strain snf2, active compounds read low",0.951
same,normalized growth,"locus YOR316C, strain cot1, active compounds read low",1
same,normalized growth,"locus YPL051W, strain arl3, active compounds read low",0.986
same,normalized growth,"locus YPL078C, strain atp4, active compounds read low",0.976
same,normalized growth,"locus YPL106C, strain sse1, active compounds read low",1.04
same,normalized growth,"locus YPL240C, strain hsp82, active compounds read low",1.02
same,normalized growth,"locus YPL256C, strain CLN2, active compounds read low",1.01
same,normalized growth,"locus YPR119W, strain clb2, active compounds read low",0.997
same,normalized growth,"locus YPR141C, strain kar3, active compounds read low",0.99
same,normalized growth,"locus YPR163C, strain tif3, active compounds read low",0.99
same,normalized growth,"locus YPR167C, strain met16, active compounds read low",0.995
same,normalized growth,"strain wtn01, active compounds read low",0.987
